High-throughput results as filed in PubChem BioAssay.
PLC-beta3 inh: blocks human PLC-beta3 enzyme activity; Q01970; Purified PLC-beta3, fluorogenic substrate, fluorescence; inhibition, % at 12.2 µM; 370,000 tested, 0.18% active;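 note: 0% = median of compound wells on plate and 100% = full blocker control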
MsrA inhibitor: inhibits bovine methionine sulfoxide reductase A | purified bovine MsrA, absorbance read-out | inhibition, % at 15.5 µM | 360,000 tested, 0.75% active | AID 651718; in the data active = inhibition above about 4.5%;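 note: 0% = vehicle wells with enzyme and 100% = reference inhibitor wells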
MsrA act: activates bovine MsrA enzyme | 360,000 tested, 0.3% active | purified bovine MsrA, absorbance read-out | activation, % at 10.6 µM; in the data active = activation above about 7.5%;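 note: 0% = vehicle and 100% = reference activator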
PLCg1 inh: PLC-gamma1 (human) inhibition, primary screen; P19174; purified PLC-gamma1, fluorogenic substrate, fluorescence; inhibition, % at 12.2 µM; 370,000 tested, 0.84% active; AID 720700; in the data active = inhibition above about 9.5%
PLCg1 ctr: inhibits human PLC-gamma1 in PLC-beta3 counter-screen; 3,300 tested, 3.1% active; shares compounds with PLCg1 inh; inhibition, % at 12.3 µM; purified PLC-gamma1, fluorogenic substrate, fluorescence; in the data active = inhibition above about 9.5%
PLCbeta3 conf: confirmation of human PLC-beta3 inhibitors. shares compounds with PLCg1 inh. 3,300 tested, 1% active. purified PLC-beta3, fluorogenic substrate fluorescence. inhibition, % at 12.3 µM
The depositor's hits bear a star; i = inactive; nt = no result shown. Shown are actives, neighbours in structure and some others; about 1.9% of the full set was active somewhere. Cut-off read from the data, not from the text of the source, unless noted: active = inhibition above about 11%; inactive = the rest.

SMILES	PLC-beta3 inh	MsrA inhibitor	MsrA act	PLCg1 inh	PLCg1 ctr	PLCbeta3 conf
CCN(CC)c1ccc(C=NNC(=O)c2cc(-c3ccc(C)c(C)c3)n[nH]2)c(O)c1	-52	nt	nt	-36	nt	nt
O=C(OCC(=O)C12CC3CC(CC(C3)C1)C2)c1cnccn1	3	0	-13	12*	1	1
CN1OC[C@@H]2CN(C(=S)NCCc3ccccc3)[C@H](c3ccccc3Br)C[C@@H]21	-2	1	-2	0	nt	nt
Cc1[nH][nH]c(=O)c1C(c1ccc(-c2ccc(F)cc2)o1)c1c(C)[nH][nH]c1=O	3	3	3	11*	-5	-1
NC(=NCCc1c[nH]c2ccccc12)NC(=O)c1ccc(Cl)cc1	-1	1	-12	10.0*	-5	-4
CN(C(=O)c1cccnc1)c1nc(-c2ccccc2)cs1	7	1	-10	9.7*	-8	-6
Cc1cc(C)nc(Nc2nc3ccccc3[nH]2)n1	9	1	0	13*	-6	-2
O=C1C=C(NCc2ccc(Cl)cc2)CC(c2ccco2)C1 (stereo unspecified)	0	1	0	11*	-10	-6
CCOc1ccc(N2CC(C(=O)Nc3cccc(S(=O)(=O)N4CCCCC4)c3)CC2=O)cc1 (stereo unspecified)	7	2	-1	11*	-8	-5
O=C(OCC(=O)C12CC3CC(CC(C3)C1)C2)c1ccc(O)cc1O	3	1	3	10*	2	3
CCOC(=O)[C@@]12CCC3=C1N(CCC3)C(=O)[C@H](CC(=O)NCc1cccc3ccccc13)C2	-1	nt	nt	-1	nt	nt
CCOc1ccc(Nc2nc(-c3cccnc3)cs2)cc1	2	1	-3	12*	-5	1
CCCNC(=O)C1(C)CCCN(C(=O)/C=C/c2ccccc2)C1 (stereo unspecified)	2	0	-6	2	nt	nt
CCOC(=O)C1=C(C(=O)OCC)C2N(Cc3ccc(Br)cc3)c3ccccc3[C@@]23C[C@@H](C(=O)OC)N(S(=O)(=O)c2ccc(C(F)(F)F)cc2)C3=N1 (stereo partly specified)	-1	1	nt	2	nt	nt
COc1ccc(NC(=S)Nc2ccccc2C(F)(F)F)cc1	-2	1	-3	3	nt	nt
COC1CCN(C(=O)c2ccc(OC3CCN(Cc4ccccn4)CC3)cc2)CC1	-12	0	0	10*	-4	0
COCCCNC(=O)C[C@H]1C[C@@]2(C(=O)OC)C(=C[C@H](C3CCCC3)O[C@@H]2C)N(Cc2ccc(Cl)cc2Cl)C1=O	0	nt	nt	-1	nt	nt
Cc1ccc(CCN2CC(C(=O)NCc3cccnc3)CC2=O)cc1 (stereo unspecified)	7	0	-4	12*	-2	-1
O=C(c1ccc(F)c(F)c1)N1CCC(Oc2cccnc2)CC1	0	nt	nt	0	nt	nt
CN(Cc1ccccc1)C(=O)c1ccc(NC(=O)Cc2ccc(NC(=O)C3CCN(C(=O)C4CC4)CC3)cc2)cc1	4	1	nt	5	nt	nt
Fc1ccccc1N1CCN(C(c2ccnc3ccccc23)c2nnnn2-c2ccc3c(c2)OCCO3)CC1 (stereo unspecified)	0	0	-3	-2	nt	nt
CCOc1ccc(C(C)=O)cc1CSC(=N)N	-7	2	-1	5	nt	nt
COc1ccc(Nc2nc(OC)nc(OC)n2)cc1	-4	0	-4	0	nt	nt
O=C(Cn1nc(-c2ccccc2)c2ccccc21)Oc1ccccc1	2	nt	nt	13*	-4	-3
O=C(CCNc1cc(Cl)cc(Cl)c1)c1cccs1	5	1	-6	13*	11*	4
SMILES	PLC-beta3 inh	MsrA inhibitor	MsrA act	PLCg1 inh	PLCg1 ctr	PLCbeta3 conf
CCOC(=O)[C@@H]1CCNC[C@@H]1c1ccccc1	-1	-1	-3	1	nt	nt
CN(Cc1ccccc1)C(=O)c1cccnc1	-11	0	-9	0	nt	nt
COCOc1cccc(CN2CCC2(C)C(=O)Nc2ccc(C)cc2)c1 (stereo unspecified)	0	0	-5	13*	-7	-5
CCOC(=O)c1c(C)[nH]c(C)c1S(=O)(=O)NCCc1sccc1C	-4	1	-1	9.9*	-1	-2
O=C(Nc1cccc(C(F)(F)F)c1)c1csc(COCCO)n1	5	0	-5	1	nt	nt
Cc1ccc(S(=O)(=O)N2CCC(C(=O)Nc3nnc(C4CCCC4)s3)CC2)cc1	7	1	-8	15*	-2	-1
COc1ccc(-n2c(COc3ccc(Cl)cc3)nnc2SCC(=O)Nc2ccc(Oc3ccccc3)cc2)cc1	-1	nt	nt	-1	nt	nt
Cc1cccc(NC2=C(NC(=O)c3ccccc3)C(=O)c3ccccc3C2=O)c1	6	2	2	10*	5	4
Cc1cccc(NC(=O)Cc2ccc(NC3=NC4CS(=O)(=O)CC4S3)cc2)c1 (stereo unspecified)	4	1	-1	9.7*	-3	0
CCOc1ccc(-c2cc(N)n(S(=O)(=O)c3ccc(OC)c(OC)c3)n2)cc1	11*	-2	-1	4	0	-7
O=S(=O)(N/N=C/c1c(F)cccc1Cl)c1ccccc1	2	-2	-3	3	nt	nt
N#Cc1ccc(S(=O)(=O)N2CCN(CC(=O)Nc3ccccc3C(=O)NC3CC3)CC2)cc1	2	0	-4	9.7*	7	3
Cc1cccc(C)c1NC(=O)CSc1nnc(Cc2ccccc2)o1	0	-2	-10	0	nt	nt
CCOC(=O)CSc1nc2ccccc2c(=O)n1CC1CCCC1	1	2	-10	8	nt	nt
Nc1c(N2CCCC2)cc(Cl)c2nonc12	nt	nt	-1	nt	nt	nt
CCC12CN3CC(CC)(CN(C1)C3c1ccc([N+](=O)[O-])o1)C2=O (stereo unspecified)	7	3	0	11*	-4	0
Cc1ccc(S(=O)(=O)N2C[C@H]3C(=O)C[C@@H](c4cccc(Cl)c4)N(S(=O)(=O)c4ccc(C)cc4)[C@H]3C[C@H]2c2cccc(Cl)c2)cc1	0	1	-7	0	nt	nt
Cc1ccc(CN(C)C(=O)CN2C(=O)NC(c3ccccc3)(c3ccccc3)C2=O)c(C)c1	-1	0	-1	11*	3	-5
O=C(Nc1ccc2cn[nH]c2c1)c1c(Cl)cccc1Cl	5	0	-6	-2	nt	nt
N/C(=N\OC(=O)CCCc1ccccc1)c1cccnc1	12*	1	-2	7	-8	-4
Cc1ccc(OCC(=O)Nc2ccc(S(=O)(=O)N3CCCCC3)cc2)c([N+](=O)[O-])n1	3	-1	-5	2	nt	nt
C=CCN1C(=O)c2n[nH]c(COC)c2C1c1cccc(C(F)(F)F)c1 (stereo unspecified)	1	0	nt	5	nt	nt
N/C(CSc1ncccc1C(F)(F)F)=N\O	-2	0	-2	9.8*	1	4
